Test results published in PubChem BioAssay AID1345085 (National Center for Advancing Translational Sciences (NCATS), 2018).
Records with an inconclusive call do not appear. Calls of active or inactive are those of the source. Calls come from the whole dose curve; as a rule, active = well fitted cell-killing curve with a large enough effect; inconclusive = small, poorly fitted or top-dose-only effect, or effect the other way; inactive = no such curve, though single readings can be large or run the other way.

system: Tov-21-G; assay: Confirmatory qHTS for gynecologic anti-cancer compounds from libraries of approved drugs and bioactive compounds; conditions: gynecologic cancer cell panel viability, ATPlite luminescence, 48 h; series mostly up to 57.7 µM; note: nearly all actives have a fitted effect of over 55% in size
How it was run: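 IC50 values derive from an ATPlite ATP-content luminescence assay following 48 h treatment at 37 C. Each compound ran as an 11-concentration, threefold series (57.5 uM to 0.977 nM); HEK 293T served as control line for selectivity index.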
Potency is the fitted concentration of half-maximal effect.

Structure (SMILES)	Potency
Nc1ccc(C(=O)Nc2cccc(-c3nc(N4CCOCC4)c4oc5ncccc5c4n3)c2)cn1	6.11 µM (active)
Cc1ccn(-c2ccc(-c3ncco3)cc2)c(=O)c1-c1ccc2nc(N)ncc2c1	6.11 µM (active)
Nc1ccccc1NC(=O)c1ccc(CNC(=O)OCc2cccnc2)cc1	7.69 µM (active)
O=C(/C=C/c1cccc(S(=O)(=O)Nc2ccccc2)c1)NO	4.73 µM (active)
Cc1ccc(C(=O)Nc2ccc(CN3CCN(C)CC3)c(C(F)(F)F)c2)cc1C#Cc1cnc2[nH]ncc2c1	0.0273 µM (active)
Cc1csc(NC(=O)c2sc3nc4c(c(C(F)(F)F)c3c2N)CCC4)n1	1.93 µM (active)
C#C[C@]1(O)CC[C@H]2[C@@H]3CCC4=CC(=O)CC[C@@H]4[C@H]3CC[C@@]21CC	inactive
CN(C)CCC(CSc1ccccc1)Nc1ccc(S(=O)(=O)NC(=O)c2ccc(N3CCN(Cc4ccccc4-c4ccc(Cl)cc4)CC3)cc2)cc1[N+](=O)[O-] (stereo not drawn)	13.7 µM (active)
CN[C@@H](C)C(=O)N[C@H]1CN(C(=O)CC(C)C)CC[C@H]2CC[C@@H](C(=O)NC(c3ccccc3)c3ccccc3)N2C1=O	21.7 µM (active)
Nc1ccn([C@@H]2O[C@H](CO)[C@@H](O)C2(F)F)c(=O)n1	6.11 µM (active)
Cc1ccc(C(=O)Nc2cccc(C(F)(F)F)c2)cc1-c1ccc2nc(NCCN3CCOCC3)ncc2c1	4.85 µM (active)
CN(C)/N=N/c1nc[nH]c1C(N)=O	inactive
COc1cc(N2CCC(N3CCN(C)CC3)CC2)ccc1Nc1ncc(Cl)c(Nc2ccccc2S(=O)(=O)C(C)C)n1	6.11 µM (active)
